What was measured:
Assay in all cases: DAPPL (digital affinity profiling via proximity ligation, sequencing); 10 mM Tris-HCl pH 7.5, 50 mM NaCl, 1 mM DTT, 4% glycerol, room temperature, 30 min; GST-TFs on glutathione beads, 16-mer random dsDNA library, 0.1% formaldehyde crosslink after washing; high values mean tight binding
Settings in all cases: protein: recombinant; tags: N-terminal GST; dsDNA, one strand shown
ERF = target: T1, ERF (Homo sapiens, UniProt P50548 1-548)
T1 sequence: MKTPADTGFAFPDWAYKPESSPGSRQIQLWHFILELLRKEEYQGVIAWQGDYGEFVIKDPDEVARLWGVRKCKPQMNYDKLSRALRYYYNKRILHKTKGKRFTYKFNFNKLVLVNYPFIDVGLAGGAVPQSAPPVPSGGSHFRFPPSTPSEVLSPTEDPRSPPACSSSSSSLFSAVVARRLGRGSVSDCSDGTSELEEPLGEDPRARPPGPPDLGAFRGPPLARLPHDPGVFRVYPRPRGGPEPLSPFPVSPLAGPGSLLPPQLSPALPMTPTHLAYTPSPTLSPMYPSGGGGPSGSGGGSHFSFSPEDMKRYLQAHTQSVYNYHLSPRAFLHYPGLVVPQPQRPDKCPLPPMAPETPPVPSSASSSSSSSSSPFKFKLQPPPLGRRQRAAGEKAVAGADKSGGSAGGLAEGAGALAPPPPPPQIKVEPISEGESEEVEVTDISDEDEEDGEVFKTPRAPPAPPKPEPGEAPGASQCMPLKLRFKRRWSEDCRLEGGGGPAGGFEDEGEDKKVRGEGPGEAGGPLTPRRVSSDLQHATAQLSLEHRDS
Summary of the method: (§1)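 Yeast served to express human transcription factors as GST fusions, which were then captured on glutathione beads and labelled with DNA barcodes. Pooled with a tag-only sample, they were incubated with 200 nmole of a 16-mer random double-stranded DNA library for 30 min at room temperature in Tris/NaCl/DTT/glycerol buffer, washed, crosslinked with 0.1% formaldehyde, ligated by proximity, amplified by PCR and sequenced. Dividing each hexamer's read frequency for a factor by its frequency for the tag-only sample gives the binding signal.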

ETV3L = target: T2, ETV3L (Homo sapiens, UniProt Q6ZN32 1-361)
T2 sequence: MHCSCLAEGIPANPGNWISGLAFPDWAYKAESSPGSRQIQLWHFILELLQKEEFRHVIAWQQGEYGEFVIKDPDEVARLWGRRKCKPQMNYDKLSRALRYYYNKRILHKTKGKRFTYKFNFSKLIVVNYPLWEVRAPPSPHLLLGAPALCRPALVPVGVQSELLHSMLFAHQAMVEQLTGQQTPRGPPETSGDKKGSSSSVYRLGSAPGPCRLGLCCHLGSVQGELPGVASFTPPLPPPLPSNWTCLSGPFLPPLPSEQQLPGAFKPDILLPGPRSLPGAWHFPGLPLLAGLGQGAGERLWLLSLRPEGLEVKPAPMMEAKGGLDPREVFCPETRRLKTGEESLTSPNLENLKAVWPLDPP
Summary of the method: as §1

ETS2 = target: T3, ETS2 (Homo sapiens, UniProt P15036 1-469)
T3 sequence: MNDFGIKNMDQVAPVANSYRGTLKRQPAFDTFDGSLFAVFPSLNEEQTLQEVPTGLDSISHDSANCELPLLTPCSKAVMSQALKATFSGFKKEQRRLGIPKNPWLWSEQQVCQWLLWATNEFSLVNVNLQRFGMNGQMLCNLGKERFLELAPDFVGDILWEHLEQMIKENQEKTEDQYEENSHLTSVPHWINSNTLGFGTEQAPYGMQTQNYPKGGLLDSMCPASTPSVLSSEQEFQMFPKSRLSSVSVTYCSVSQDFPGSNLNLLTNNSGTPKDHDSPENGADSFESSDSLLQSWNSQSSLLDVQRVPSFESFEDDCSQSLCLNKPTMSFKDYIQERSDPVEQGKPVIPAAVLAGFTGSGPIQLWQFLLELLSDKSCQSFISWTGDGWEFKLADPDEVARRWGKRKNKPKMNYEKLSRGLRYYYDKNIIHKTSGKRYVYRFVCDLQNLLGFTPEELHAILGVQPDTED
Summary of the method: as §1

SPDEF = target: T4, SPDEF (Homo sapiens, UniProt O95238 1-335)
T4 sequence: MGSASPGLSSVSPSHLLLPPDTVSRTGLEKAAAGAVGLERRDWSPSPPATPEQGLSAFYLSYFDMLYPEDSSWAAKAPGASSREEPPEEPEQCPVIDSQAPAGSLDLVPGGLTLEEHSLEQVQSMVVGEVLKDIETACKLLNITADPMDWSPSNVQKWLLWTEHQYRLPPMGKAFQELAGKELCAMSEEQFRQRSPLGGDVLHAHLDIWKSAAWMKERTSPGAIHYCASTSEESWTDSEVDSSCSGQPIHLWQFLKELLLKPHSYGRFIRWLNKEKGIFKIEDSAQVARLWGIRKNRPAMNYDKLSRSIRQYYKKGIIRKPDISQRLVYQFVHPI
Summary of the method: as §1

ETV7 = target: T5, ETV7 (Homo sapiens, UniProt Q9Y603 1-341)
T5 sequence: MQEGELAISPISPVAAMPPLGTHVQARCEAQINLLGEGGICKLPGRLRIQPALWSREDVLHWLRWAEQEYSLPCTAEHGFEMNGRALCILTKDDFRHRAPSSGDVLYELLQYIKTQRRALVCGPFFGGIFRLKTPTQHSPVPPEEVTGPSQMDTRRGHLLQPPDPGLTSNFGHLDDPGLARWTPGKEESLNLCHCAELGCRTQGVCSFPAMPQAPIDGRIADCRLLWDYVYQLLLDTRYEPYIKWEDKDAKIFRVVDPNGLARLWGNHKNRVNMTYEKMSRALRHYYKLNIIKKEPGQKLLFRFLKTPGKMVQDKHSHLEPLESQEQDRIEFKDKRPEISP
Summary of the method: as §1

ELF5 = target: T6, ELF5 (Homo sapiens, UniProt Q9UKW6-2 1-255)
T6 sequence: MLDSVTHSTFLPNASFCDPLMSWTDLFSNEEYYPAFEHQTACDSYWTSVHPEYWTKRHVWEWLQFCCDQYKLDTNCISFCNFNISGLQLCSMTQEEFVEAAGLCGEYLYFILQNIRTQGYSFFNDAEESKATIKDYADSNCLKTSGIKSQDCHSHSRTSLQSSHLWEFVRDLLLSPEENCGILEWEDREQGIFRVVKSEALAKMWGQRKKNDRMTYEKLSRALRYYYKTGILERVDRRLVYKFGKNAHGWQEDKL
Summary of the method: as §1

ETV3 = target: T7, ETV3 (Homo sapiens, UniProt P41162-2 1-143)
T7 sequence: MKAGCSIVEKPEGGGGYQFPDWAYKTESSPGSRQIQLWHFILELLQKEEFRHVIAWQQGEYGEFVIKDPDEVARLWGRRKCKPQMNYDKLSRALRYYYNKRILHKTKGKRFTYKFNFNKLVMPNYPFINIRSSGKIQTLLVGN
Summary of the method: as §1

ETV6 = ETV6 (Homo sapiens, UniProt P41212 1-452)
Chain of ETV6 (P41212 whole entry): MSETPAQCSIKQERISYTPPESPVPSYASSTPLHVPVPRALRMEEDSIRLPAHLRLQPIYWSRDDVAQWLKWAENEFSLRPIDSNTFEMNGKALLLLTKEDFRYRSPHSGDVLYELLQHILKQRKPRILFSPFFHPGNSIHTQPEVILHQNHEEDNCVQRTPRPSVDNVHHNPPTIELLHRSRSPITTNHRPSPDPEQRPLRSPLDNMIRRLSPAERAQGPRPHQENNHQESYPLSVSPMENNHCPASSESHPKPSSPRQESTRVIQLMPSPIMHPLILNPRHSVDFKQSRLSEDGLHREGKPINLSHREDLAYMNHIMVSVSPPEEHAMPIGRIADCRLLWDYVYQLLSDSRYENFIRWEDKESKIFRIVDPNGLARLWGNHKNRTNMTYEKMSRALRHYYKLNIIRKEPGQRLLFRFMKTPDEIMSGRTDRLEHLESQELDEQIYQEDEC
Summary of the method: as §1

Row | Sequence | binding signal (ERF) | binding signal (ETV3L) | binding signal (ETS2) | binding signal (SPDEF) | binding signal (ETV7) | binding signal (ELF5) | binding signal (ETV3) | binding signal (ETV6)
1 | CTCTAA | 1.44 fold enrichment (6-mer frequency, TF over GST control) | 1.37 fold enrichment (6-mer frequency, TF over GST control) | 1.32 fold enrichment (6-mer frequency, TF over GST control) | 1.19 fold enrichment (6-mer frequency, TF over GST control) | 1.27 fold enrichment (6-mer frequency, TF over GST control) | 1.34 fold enrichment (6-mer frequency, TF over GST control) | 1.24 fold enrichment (6-mer frequency, TF over GST control) | 1.26 fold enrichment (6-mer frequency, TF over GST control)
2 | CCATCA | 1.29 fold enrichment (6-mer frequency, TF over GST control) | 1.19 fold enrichment (6-mer frequency, TF over GST control) | 1.17 fold enrichment (6-mer frequency, TF over GST control) | 1.12 fold enrichment (6-mer frequency, TF over GST control) | 1.25 fold enrichment (6-mer frequency, TF over GST control) | 1.12 fold enrichment (6-mer frequency, TF over GST control) | 1.12 fold enrichment (6-mer frequency, TF over GST control) | 1.05 fold enrichment (6-mer frequency, TF over GST control)
3 | AATAGA | 1.19 fold enrichment (6-mer frequency, TF over GST control) | 1.16 fold enrichment (6-mer frequency, TF over GST control) | 1.1 fold enrichment (6-mer frequency, TF over GST control) | 1.05 fold enrichment (6-mer frequency, TF over GST control) | 1.17 fold enrichment (6-mer frequency, TF over GST control) | 1.11 fold enrichment (6-mer frequency, TF over GST control) | 1.09 fold enrichment (6-mer frequency, TF over GST control) | 1.17 fold enrichment (6-mer frequency, TF over GST control)
4 | TGTCAC | 1.13 fold enrichment (6-mer frequency, TF over GST control) | 1.21 fold enrichment (6-mer frequency, TF over GST control) | 1.26 fold enrichment (6-mer frequency, TF over GST control) | 1.09 fold enrichment (6-mer frequency, TF over GST control) | 1.29 fold enrichment (6-mer frequency, TF over GST control) | 1.11 fold enrichment (6-mer frequency, TF over GST control) | 1.08 fold enrichment (6-mer frequency, TF over GST control) | 1.1 fold enrichment (6-mer frequency, TF over GST control)
5 | CGACCA | 1.19 fold enrichment (6-mer frequency, TF over GST control) | 1.33 fold enrichment (6-mer frequency, TF over GST control) | 1.29 fold enrichment (6-mer frequency, TF over GST control) | 1.24 fold enrichment (6-mer frequency, TF over GST control) | 1.16 fold enrichment (6-mer frequency, TF over GST control) | 1.2 fold enrichment (6-mer frequency, TF over GST control) | 1.2 fold enrichment (6-mer frequency, TF over GST control) | 1.33 fold enrichment (6-mer frequency, TF over GST control)
6 | CTGGCA | 1.28 fold enrichment (6-mer frequency, TF over GST control) | 1.27 fold enrichment (6-mer frequency, TF over GST control) | 1.25 fold enrichment (6-mer frequency, TF over GST control) | 1.13 fold enrichment (6-mer frequency, TF over GST control) | 1.4 fold enrichment (6-mer frequency, TF over GST control) | 1.19 fold enrichment (6-mer frequency, TF over GST control) | 1.2 fold enrichment (6-mer frequency, TF over GST control) | 1.28 fold enrichment (6-mer frequency, TF over GST control)
7 | ACCTAT | 1.26 fold enrichment (6-mer frequency, TF over GST control) | 1.16 fold enrichment (6-mer frequency, TF over GST control) | 1.2 fold enrichment (6-mer frequency, TF over GST control) | 1.25 fold enrichment (6-mer frequency, TF over GST control) | 1.25 fold enrichment (6-mer frequency, TF over GST control) | 1.11 fold enrichment (6-mer frequency, TF over GST control) | 1.17 fold enrichment (6-mer frequency, TF over GST control) | 1.16 fold enrichment (6-mer frequency, TF over GST control)
8 | GTACTC | 1.06 fold enrichment (6-mer frequency, TF over GST control) | 1.15 fold enrichment (6-mer frequency, TF over GST control) | 1.13 fold enrichment (6-mer frequency, TF over GST control) | 1.02 fold enrichment (6-mer frequency, TF over GST control) | 1 fold enrichment (6-mer frequency, TF over GST control) | 1.12 fold enrichment (6-mer frequency, TF over GST control) | 1.11 fold enrichment (6-mer frequency, TF over GST control) | 1.14 fold enrichment (6-mer frequency, TF over GST control)
9 | CCATTG | 1.07 fold enrichment (6-mer frequency, TF over GST control) | 1.22 fold enrichment (6-mer frequency, TF over GST control) | 1.14 fold enrichment (6-mer frequency, TF over GST control) | 1.02 fold enrichment (6-mer frequency, TF over GST control) | 1.24 fold enrichment (6-mer frequency, TF over GST control) | 1.19 fold enrichment (6-mer frequency, TF over GST control) | 1.19 fold enrichment (6-mer frequency, TF over GST control) | 1.12 fold enrichment (6-mer frequency, TF over GST control)
